Rv3671c inh – inhibits the M. tuberculosis serine protease Rv3671c; P9WHR9; inhibition, % at 5.96 µM; hit rate 0.048% among 320,000; AID 2606; in the data active = inhibition above about 38%;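 note: extracellular domain of Rv3671c used as enzyme; 0% = enzyme with DMSO and 100% = no enzyme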
BH1578 lux ind – quorum light induction in luxS cqsA deficient V. cholerae; hit rate 0.16% among 350,000; activation, % at 18.7 µM; V. cholerae BH1578 lux reporter, luminescence, 6 h; in the data active = activation mostly above about 9.7%, no sharp cut-off
UGM FP inh – inhibitors of M. tuberculosis UDP-galactopyranose mutase | hit rate 0.06% among 320,000 | AID 504406 | purified UGM, fluorescence polarization probe displacement | inhibition, % at 10 µM | P9WIQ1; in the data active = inhibition above about 10%, passing the limit was not always enough
Target sequence (P9WIQ1 whole entry, looked up): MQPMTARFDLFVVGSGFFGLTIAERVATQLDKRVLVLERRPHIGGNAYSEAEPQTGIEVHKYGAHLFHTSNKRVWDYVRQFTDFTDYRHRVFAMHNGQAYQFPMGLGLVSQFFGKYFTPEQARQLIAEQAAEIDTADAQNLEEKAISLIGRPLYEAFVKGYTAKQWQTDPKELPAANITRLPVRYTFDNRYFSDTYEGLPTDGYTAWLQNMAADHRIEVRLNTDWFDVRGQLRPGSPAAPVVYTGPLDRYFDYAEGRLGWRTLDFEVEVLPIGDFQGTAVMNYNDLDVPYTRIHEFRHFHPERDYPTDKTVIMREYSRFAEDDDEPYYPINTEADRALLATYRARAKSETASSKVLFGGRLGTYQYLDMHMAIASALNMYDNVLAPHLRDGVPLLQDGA
RecA intein inh – Mtb RecA intein splicing inhibition | P9WHJ3 | cell-free RecA intein splicing, fluorescence | inhibition, % (test concentration not listed) | hit rate 0.75% among 290,000 | AID 2221; in the data active = inhibition above about 30%;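 note: 0% = vehicle wells and 100% = reference inhibitor control wells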
GDH-TPI counter-1 – inhibits GDH-TPI coupling enzymes, artifact for Mtb FBA screen; GDH-TPI coupled enzyme counterscreen, NADH absorbance; inhibition, % at 4.8 µM; hit rate 1.2% among 360,000; AID 588335; in the data active = inhibition above about 30%;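 note: 0% = DMSO wells and 100% = wells lacking the enzyme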
Mtb FBA inh – inhibits M. tuberculosis FBA enzyme; purified M. tuberculosis FBA, fluorescence read-out; inhibition, % at 1 µM; hit rate 2.3% among 360,000;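 note: 0% = vehicle and 100% = reference inhibitor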
Target sequence (P9WQA3 whole entry, looked up): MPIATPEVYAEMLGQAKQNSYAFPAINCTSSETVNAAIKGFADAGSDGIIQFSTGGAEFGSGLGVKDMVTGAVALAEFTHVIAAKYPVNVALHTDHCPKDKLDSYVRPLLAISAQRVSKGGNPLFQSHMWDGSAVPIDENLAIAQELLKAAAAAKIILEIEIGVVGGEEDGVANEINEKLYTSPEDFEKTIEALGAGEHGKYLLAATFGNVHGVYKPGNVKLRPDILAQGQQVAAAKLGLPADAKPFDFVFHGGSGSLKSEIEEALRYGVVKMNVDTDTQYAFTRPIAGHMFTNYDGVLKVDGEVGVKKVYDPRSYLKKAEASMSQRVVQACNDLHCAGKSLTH
Mtb FBA inh conf – confirmation of M. tuberculosis fructose-bisphosphate aldolase inhibitors. purified M. tuberculosis FBA, fluorescence read-out. hit rate 78% among 5,600. inhibition, % at 1 µM. shares compounds with Mtb FBA inh;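 note: 0% = vehicle wells and 100% = reference inhibitor wells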
GDH-TPI counter-2 – counter-screen for M. tuberculosis FBA inhibitors: GDH-TPI coupled enzyme inhibition | shares compounds with Mtb FBA inh | GDH-TPI coupled enzyme counterscreen, fluorescence | inhibition, % at 1 µM | hit rate 81% among 5,600; in the data active = inhibition above about 10%
GDH-TPI dose – counter-screen for M. tuberculosis FBA inhibitors: GDH-TPI dose response; AID 652145; IC50, µM; hit rate 79% among 170; GDH-TPI coupled enzyme assay, fluorescence, artifact counterscreen; shares compounds with Mtb FBA inh; call rule not given here
Active calls of the source: *; i = inactive; · = no result shown; + = active, no number. Shown are actives, neighbours in structure and some others; about 4.1% of the full set was active somewhere. Cut-off read from the data, not from the text of the source, unless noted: active = inhibition above about 27%; inactive = the rest.

SMILES | Rv3671c inh | BH1578 lux ind | UGM FP inh | RecA intein inh | GDH-TPI counter-1 | Mtb FBA inh | Mtb FBA inh conf | GDH-TPI counter-2 | others
COc1ccc(-c2cc(=O)oc3c(C)c(OC(C)C(=O)Nc4ccc(CN5CCOCC5)cc4)ccc23)cc1 (stereo unspecified) | -34.5 | -2.0 | 0.8 | -0.9 | 6.0 | -2.2 | · | ·
Clc1ccccc1C1Nc2cccc3cccc(c23)N1 | 5.7 | i | -0.3 | 6.4 | 14.3 | 2.0 | · | ·
O=C1NC(=O)c2c(NC(=O)C3CCCO3)cccc21 (stereo unspecified) | -4.6 | 0.9 | -1.5 | 1.4 | 15.9 | 35.6* | 96.8* | 88.0*
CCCCCCCN(C(=O)CCl)c1cccc(C)c1 | -1.6 | -0.2 | 1.5 | -2.3 | -9.9 | 3.0 | · | ·
CC1(Oc2cccc(F)c2)CCN(Cc2ccc(-c3ccccc3)o2)C1 (stereo unspecified) | · | -0.1 | · | · | -6.2 | -1.9 | · | ·
CC(C)CNc1ncnc2c1ncn2[C@H]1CN(CCN2CCOCC2)C[C@@H](CO)O1 | · | -4.5 | · | · | 2.2 | 0.9 | · | ·
Nc1ccc(O)c(C(=O)O)c1 | -9.2 | · | 2.1 | -24.7 | · | · | · | ·
CCOC(=O)c1c(NC(=O)C2C3C=CC(C3)C2C(=O)O)sc2c1CC(C)CC2 (stereo unspecified) | 6.0 | -0.6 | 4.3 | -0.1 | 15.3 | 34.6* | 57.9* | 50.8*
Cc1ccc(C(=O)Nc2nc(C(N)Cc3ccc(C(F)(F)F)cc3)cs2)cc1 (stereo unspecified) | · | -0.6 | · | · | 14.6 | -0.4 | · | ·
Nc1ncccc1C(=O)OCC(=O)N1CCN(S(=O)(=O)c2ccc(Cl)cc2)CC1 | -10.6 | i | -2.2 | · | 23.3 | 62.5* | 9.1 | -3.9
CC(C)CN1Cc2cc(-c3ccccc3)ccc2-n2nncc2C1 | · | · | · | · | · | 31.1* | + | +
Cc1nc(NCCCO)c(C#N)c2c1COC(C)(C)C2 | -4.5 | -1.4 | 0.7 | -0.8 | 5.5 | 73.6* | 112.5* | 86.0*
CCCCn1c(=O)[nH]c(=O)c2c1nc(-c1ccc(OCC)cc1)n2CC | 6.3 | i | 1.2 | -0.8 | 3.0 | 9.4 | · | ·
CCN(C(=O)COC(=O)c1ccc(C)c(S(=O)(=O)N2CCCCC2)c1)C1CCS(=O)(=O)C1 (stereo unspecified) | -5.3 | i | 0.3 | -1.5 | 3.6 | 1.8 | · | ·
CCN1CCN(C(=S)Nc2cc(C(=O)OC)ccc2C(=O)OC)CC1 | -14.7 | 0.2 | 5.3 | -1.1 | 15.2 | 31.4* | 134.5* | 115.4*
CCOc1ccc(C(=O)N/N=C/c2cc([N+](=O)[O-])cs2)cc1 | -8.3 | 1.5 | 2.4 | 1.3 | 12.1 | -1.5 | · | ·
CCCn1c(=N)c(C(=O)NCc2ccc3c(c2)OCO3)cc2c(=O)n3cccc(C)c3nc21 | -4.6 | -0.4 | -0.9 | -20.1 | 1.2 | 4.0 | · | ·
Cc1ccc(C(=O)NC(C)C2CC3CCC2C3)cc1 (stereo unspecified) | -3.3 | 0.8 | -2.8 | · | -2.2 | 4.3 | · | ·
O=C(Nc1nccs1)c1cc2c(s1)-c1ccccc1OC2 | -18.6 | 0.7 | 0.5 | -8.2 | 27.2 | 28.4* | 141.9* | 116.1*
CCCCCC(=O)Nc1cc(S(=O)(=O)O)cc2cc(S(=O)(=O)O)cc(O)c12 | · | -1.6 | · | · | 14.2 | 2.2 | · | ·
O=C(NCCCc1ccccc1)c1ccc(CS(=O)Cc2ccccc2Cl)o1 (stereo unspecified) | -3.0 | -0.2 | -2.1 | -1.1 | -9.6 | 0.4 | · | ·
Cc1cccc(-c2oc3ccc(-c4ccc5c(c4)OCO5)cc3c2/C=C/c2ccc(N)cc2)c1 | 14.6 | -0.3 | 2.2 | -15.4 | 20.7 | 44.4* | 135.4* | 119.7*
Cc1ccc(-c2cc(-c3ccc(C)cc3)[n+](-c3ccc(C(=O)[O-])cc3)c(-c3ccc(C)cc3)c2)cc1 | -2.9 | i | -1.9 | 40.5* | 45.8* | 37.5* | 13.9 | 7.1 | GDH-TPI dose=3.85*
O=C(CCN1C(=O)c2cccc3cccc(c23)C1=O)NCC1CCCO1 (stereo unspecified) | 17.2 | i | -3.3 | -3.8 | 25.4 | 33.6* | 156.0* | 96.5*
O=C1NC(c2cccc3ccccc23)Nc2ccccc21 (stereo unspecified) | · | i | · | · | 16.1 | 29.3* | 37.1* | 32.1*
SMILES | Rv3671c inh | BH1578 lux ind | UGM FP inh | RecA intein inh | GDH-TPI counter-1 | Mtb FBA inh | Mtb FBA inh conf | GDH-TPI counter-2 | others
COc1ccc(S(=O)(=O)Nc2c(C(=O)O)[nH]c3ccc(OC)cc23)cc1 | -4.0 | i | 2.5 | -2.6 | 2.5 | 26.9* | + | +
Cc1cc(-c2ccccc2)c2nncn2n1 | -4.5 | -0.3 | 0.4 | -2.8 | -3.2 | 45.1* | + | +
COc1cccc(-c2csc(NC3OC(=O)c4c3ccc(OC)c4OC)n2)c1 (stereo unspecified) | 6.5 | i | -1.8 | 4.3 | -6.6 | 1.8 | · | ·
Cc1ccc(C2CC(c3ccccc3)=NN2c2ccccc2)o1 (stereo unspecified) | 2.9 | -0.3 | 0.5 | 1.3 | 6.2 | 42.9* | 15.3 | 7.8 | GDH-TPI dose=1.28*
O=C(NCCc1ccccc1)C1CC(=O)N(c2ccc3c(c2)OCCO3)C1 (stereo unspecified) | -4.3 | 0.8 | 0.2 | -6.1 | -1.8 | 28.2* | 38.4* | 20.6*
CCCCc1cc(=O)oc2cc(C)cc(OCC(=O)Nc3ccccn3)c12 | 0.3 | 0.7 | 0.8 | -0.5 | 13.6 | 33.7* | 9.4 | 2.3
CCc1noc(C)c1C(=O)Nc1nc(-c2ccc(OC)cc2OC)cs1 | -9.9 | -0.5 | 1.8 | 2.5 | 18.7 | -2.2 | · | ·
COC(=O)CN(c1ccc2c(c1)OCCO2)S(=O)(=O)c1ccccc1 | 0.7 | i | -1.2 | 0.7 | 1.4 | 36.7* | 12.1 | -1.3 | GDH-TPI dose=>10
CN(CC(=O)Nc1ccccc1Br)C(=O)c1n[nH]c2ccccc12 | · | -2.1 | · | · | 7.9 | 1.4 | · | ·
COC(=O)c1ccc(C(=O)OC)c(NC(=O)/C=C/C(=O)O)c1 | -9.5 | -2.3 | 2.2 | -3.7 | 0.0 | 57.4* | 52.3* | 50.0*
O=C(NCCCN1CCN(c2cccc(Cl)c2)CC1)c1ccc(N2CCCC2=O)cc1 | -17.1 | i | 1.3 | -0.3 | 3.2 | -2.0 | · | ·
CC(CC(=O)Nc1ccc2c(c1)c(=O)n(C)n2-c1ccc2ccccc2c1)C(F)(F)F (stereo unspecified) | · | i | · | · | 7.5 | 6.4 | · | ·
Cc1cccc2c(C(=O)N3CCN(c4ccccn4)CC3)cc(-c3cccc(Br)c3)nc12 | -9.0 | i | 0.1 | 16.4 | 10.3 | -0.8 | · | ·
CCN1CC(c2ccccc2)C(c2ccc(Cl)cc2)=N1 (stereo unspecified) | 5.8 | -0.5 | -3.8 | 4.1 | 1.5 | 5.5 | · | ·
COc1cc(/C=N\NC(=O)c2c(C)nc3cc(C)ccn23)ccc1O | -3.6 | -1.2 | 0.2 | -2.6 | 29.2 | 3.9 | · | ·
CC(C)NC(=O)C1(C)CCN1C(=O)C1(c2ccccc2)CC1 (stereo unspecified) | · | 0.3 | · | · | 11.6 | 0.1 | · | ·

Source: PubChem BioAssay (several laboratories)
